Source: PubChem BioAssay AID778 (Sanford-Burnham Center for Chemical Genomics, 2007)
In all, about 96,000 compounds went through this assay and about 20,000 (21%) were called active.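 Rule for the calls: active = CYP2C19 inhibition above a set limit at 5 µM in the primary screen (cut at about 50% in these data); inactive = the rest.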 A selection follows.

molecular target: Cytochrome P450 2C19 (Homo sapiens) (UniProt P33261); experiment: blockers of cytochrome P450 2C19 activity – biochemical, luminescence, ADME assay, primary screen (AID 778); details: CYP2C19 Supersomes, luciferin-H EGE luminescence, 30 min; at 5 µM; hits give high values;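 note: plate controls were negative control wells for no effect and 2.5 mM tranylcypromine positive control for full effect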
Sequence (P33261 whole entry, looked up): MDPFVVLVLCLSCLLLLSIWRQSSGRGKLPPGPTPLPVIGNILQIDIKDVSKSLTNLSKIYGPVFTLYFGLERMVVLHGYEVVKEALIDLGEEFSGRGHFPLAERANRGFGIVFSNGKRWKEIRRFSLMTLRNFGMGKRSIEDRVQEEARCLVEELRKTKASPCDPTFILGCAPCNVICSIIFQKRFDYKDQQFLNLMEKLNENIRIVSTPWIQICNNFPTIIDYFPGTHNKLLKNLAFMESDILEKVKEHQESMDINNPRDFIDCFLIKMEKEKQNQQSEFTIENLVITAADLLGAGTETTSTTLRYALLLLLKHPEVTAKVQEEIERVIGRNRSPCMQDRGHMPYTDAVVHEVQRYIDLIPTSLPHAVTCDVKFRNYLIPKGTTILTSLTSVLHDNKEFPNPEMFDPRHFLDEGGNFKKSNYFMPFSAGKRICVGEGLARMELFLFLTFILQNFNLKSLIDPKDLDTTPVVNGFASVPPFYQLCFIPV

Structure (SMILES) | inhibition
CC1(C)Cc2cccc(OCC(N)=O)c2O1 | -16.5% (inactive)
Fc1ccc(-n2c(Cc3ccccc3)nnc2SCc2nc(-c3ccc(Cl)cc3)no2)cc1 | 80% (active)
CCC1Oc2ccc(Cl)cc2N(CC(=O)O)C1=O (centres undefined) | -3.7% (inactive)
CSc1nnc2c(n1)OC(c1ccsc1)N(C(C)=O)c1ccccc1-2 (centres undefined) | 5.9% (inactive)
O=C(N1CCOCC1)N(Cc1ccccc1)c1ccccn1 | 31.3% (inactive)
CCOC(=O)Cc1csc(NC(NC(=O)OCC)(C(F)(F)F)C(F)(F)F)n1 | 13.5% (inactive)
Nc1ncc(-c2cc3ccccc3oc2=O)s1 | 51.3% (active)
O=C(CSc1nnc(-c2cccs2)n1Cc1ccccc1)N1CCc2ccccc2C1 | 31.9% (inactive)
CCOC(=O)CSc1nnc(CNc2ccc(F)cc2)o1 | 56.5% (active)
COc1cccc2c(=O)n(CC(=O)N3CCCCCC3)ccc12 | 56.9% (active)
O=C(Nc1ccc2c(c1)nc1n2CCCCC1)c1cc(S(=O)(=O)N2CCOCC2)ccc1Cl | 25.7% (inactive)
COC(=O)[C@@H](NC(=O)NCc1cccc(OC)c1)C(C)C | 5.8% (inactive)
Cc1ccc(S(=O)(=O)NCc2nc3ccccc3c(=O)n2N)cc1 | -4% (inactive)
CCOC(=O)Cn1c(-c2cccnc2Cl)nc2ccccc21 | -2% (inactive)
O=C(OCN1C(=O)c2ccccc2C1=O)/C(=C\c1ccco1)NC(=O)c1ccccc1 | 17.6% (inactive)
Cc1ccc(NC(=O)c2ccc(CSc3ncnc4nc[nH]c34)cc2)c(C)c1 | 11.8% (inactive)
Cc1c(C#N)c2ncn(CC#N)c(=O)c2n1-c1ccccc1 | -12.1% (inactive)
CCN(CC(=O)Nc1ccc2c(c1)OCCO2)Cc1cc(=O)oc2cc(C)c(C)cc12 | 88.4% (active)
CSc1ccccc1C(=O)Nc1cccc(C(C)=O)c1 | 3.3% (inactive)
CCOC(=O)C1C(=O)NCC1c1ccccc1 (centres undefined) | -0.1% (inactive)
O=C(NC1CCCCC1)c1cc([N+](=O)[O-])ccc1N1CCOCC1 | -1.9% (inactive)
Cc1nc(SCC(=O)Nc2cc(C)on2)c2c3c(sc2n1)CCCC3 | 7% (inactive)
CCC1(C)Cc2c(sc3nc(SC)nc(N)c23)CO1 (centres undefined) | 80.9% (active)
Cc1noc(C)c1C(=O)N1CCOCC1 | -2.1% (inactive)
CN(c1ccc(C(=O)NCCC2=CCCCC2)cc1)S(C)(=O)=O | -1.7% (inactive)

Structure (SMILES) | inhibition
CCOc1ccc(NC(=O)CSc2nc3c(c(=O)n2-c2ccccc2OC)SCC3)cc1 | 37.5% (inactive)
COc1cc(C2C(C(=O)Nc3ccccc3OC)=C(C)Nc3ncnn32)ccc1O (centres undefined) | -5% (inactive)
Clc1ccccc1CSc1nnc(-c2ccco2)c(-c2ccco2)n1 | 31.1% (inactive)
CC(c1ccccc1)n1c(NCCCn2ccnc2)nc2c1c(=O)[nH]c(=O)n2C (centres undefined) | 55.9% (active)
CSc1cccc(NC(=O)CSc2ccccc2)c1 | 83.5% (active)
O=C(O)CCSc1nnc(-c2ccccc2)n1-c1ccccc1 | 1.2% (inactive)
CN(C)S(=O)(=O)c1ccc(Oc2ccc(S(=O)(=O)N(C)C)cc2)cc1 | 19.7% (inactive)
O=C1C2C3C=CC(C4CC34)C2C(=O)N1/N=C/c1ccc(-c2ccccc2[N+](=O)[O-])o1 (centres undefined) | 72.2% (active)
CCOC(=O)C1CCCN(C(=O)c2sc3nc(C)nc(N4CCOCC4)c3c2C)C1 (centres undefined) | -5% (inactive)
CCn1c(SCC(=O)NCC2CCCO2)nc2cc(S(=O)(=O)N3CCCCC3)ccc21 (centres undefined) | 11% (inactive)
Cc1cc(C(=O)O)c(S(C)(=O)=O)s1 | -6.4% (inactive)
COc1cc(C2CC(=O)N3CN(Cc4ccccc4)CSC3=C2C#N)ccc1OCc1ccccc1 (centres undefined) | 33% (inactive)
CCOC(=O)c1ccc(N2C(=O)CC(N3CCC(C(=O)OCC)CC3)C2=O)cc1 (centres undefined) | 47.5% (inactive)
O=C(Nc1ccc2ccccc2c1)Nc1ccc2snnc2c1 | 5.2% (inactive)
Cc1nc(NC(CC(C)C)C(=O)O)c2nc(C)oc2n1 (centres undefined) | -8.5% (inactive)
Cc1cc(C)n2nc(C(=O)Oc3ccc4c(c3)OCO4)nc2n1 | -10.7% (inactive)
CCCCOC(=O)CNc1nnc(SCC(=O)OCC)[nH]c1=O | -15.4% (inactive)
COc1ccc(-c2c(C(C)=O)c(C)nc3sc4c(=O)n(-c5ccc(C)cc5)nnc4c23)cc1 | 21.7% (inactive)
CCCn1c(SCC(N)=O)nnc1C(C)C | -9.9% (inactive)
CCc1cccc2c(C=C(C#N)C#N)cn(CC(=O)N3CCCCC3)c12 | -0.7% (inactive)
CC(C)(C)n1nnnc1C(c1ccc(F)cc1)N1CCN(Cc2ccc3c(c2)OCO3)CC1 (centres undefined) | 25.1% (inactive)
O=C1Nc2ccc(Br)cc2/C1=N/N=C/C1=C(N2CCOCC2)C(=C\c2ccccc2)/CC1 | -1.8% (inactive)
CC(NC(=O)C1CCC(CNc2c(N3CCOCC3)c(=O)c2=O)CC1)c1ccccc1 (centres undefined) | -2.1% (inactive)
C/C(=C\C(=O)c1ccc(Br)cc1)N1CCCCC1 | 7.2% (inactive)
Cc1cccc(S(=O)(=O)CC(=O)Nc2nc(-c3ccccc3)cs2)c1 | 35.4% (inactive)

Structure (SMILES) | inhibition
Cc1ccc(N(CC(=O)Nc2cc(C)cc(C)c2)S(=O)(=O)c2cccc3nonc23)cc1 | 14.2% (inactive)
CC1CC(C)CN(C/C=C/c2ccccc2[N+](=O)[O-])C1 (centres undefined) | 29.7% (inactive)
CC(=O)NS(=O)(=O)c1ccc(NC(=S)NC(=O)C(C)(C)C)cc1 | -2.4% (inactive)
COc1ccccc1-c1cc(C(=O)NCCCn2ccnc2)no1 | 78.5% (active)
COc1ccc(-c2noc(-c3ccc(C)cc3)n2)cc1 | 6.2% (inactive)
NC(=O)C1CC=CCC1C(=O)OCC(Cl)=C(Cl)Cl (centres undefined) | 22% (inactive)
CCOc1ccc(NC(=O)C2CC(=O)N=C(N)S2)cc1 (centres undefined) | -0.4% (inactive)
CCC(Oc1ccccc1)C(=O)NCc1cccnc1 (centres undefined) | 67.7% (active)
CCOc1ccc(CCNC(=O)C(CC)n2nc(C)n3c(cc4sccc43)c2=O)cc1OCC (centres undefined) | 57.8% (active)
O=C1CN(c2nc(-c3ccccc3)c3cc(Br)ccc3n2)c2ccccc2N1 | -14.1% (inactive)
Cc1ccc(-c2c3c(=O)n(C)c(=O)n(C)c3cn2-n2cnnc2)cc1 | -18.4% (inactive)
COCCNC(=O)COc1ccccc1C | 2% (inactive)
CSc1ccc(NC(=O)N2CC(C)OC(C)C2)cc1 (centres undefined) | 14.4% (inactive)
Cc1cc(Nc2ccccc2)n(CCC#N)n1 | -5.9% (inactive)
Cc1ccc(OCC(O)CN2CCN(CC(O)COc3ccc(C)cc3Cl)CC2)c(Cl)c1 (centres undefined) | -5.7% (inactive)
Cc1cc2ccccc2n1CCNC(=O)COc1ccc2ccccc2c1 | 14.5% (inactive)
CC1CN(c2cc(=O)n(-c3cccc(Br)c3)c(=O)[nH]2)CC(C)O1 (centres undefined) | -14.8% (inactive)
Nc1c(C(=O)NCc2ccccc2)sc2nc3c(cc12)C(=O)CCC3 | -16.5% (inactive)
N#Cc1cccc(NC(=O)CCC2CCCC2)c1 | 73.6% (active)
Fc1ccccc1C(c1nnnn1Cc1ccc2c(c1)OCO2)N1CCN(Cc2ccccc2)CC1 (centres undefined) | 62.9% (active)
C/C(=N/NC(=O)c1cc(Cl)ccc1O)C12CC3CC(CC(C3)C1)C2 | 0.2% (inactive)
Cc1nc(NC(=O)c2cccc(Cl)c2)sc1-c1csc(Nc2cccc(Cl)c2)n1 | -18.9% (inactive)
CCC(c1nnnn1Cc1ccco1)N(CCc1ccccc1)Cc1cc2cccc(C)c2[nH]c1=O (centres undefined) | 38.3% (inactive)
CC(=O)c1nn(-c2cccc(Br)c2)cc1C(=O)c1cccc2ccccc12 | 9.4% (inactive)
O=C1CSC(c2ccc(Cl)cc2)N1 (centres undefined) | 13.7% (inactive)

Structure (SMILES) | inhibition
COc1ccc(C)cc1S(=O)(=O)NC1CCCCC1 | 15% (inactive)
Cc1ccccc1S(=O)(=O)Cc1ccc(C(=O)NCCN2CCCCC2C)o1 (centres undefined) | 4.1% (inactive)
O=C(CN1C(=O)C2C3C=CC(C3)C2C1=O)Nc1nc(-c2ccccn2)cs1 (centres undefined) | -13.1% (inactive)
COc1ccc(Cc2nnc(NC(=O)Cc3cccs3)s2)cc1 | 17.2% (inactive)
CCCCN(C)Cc1c(C)[nH]c2ccc(Cl)cc2c1=O | -11.4% (inactive)
CC1=C(C(=O)Nc2ccc(Cl)cc2)C(c2ccco2)NC(=O)N1 (centres undefined) | 18.4% (inactive)
CCOc1cc(N2CCOCC2)c(OCC)cc1NC(=O)COc1cccc2cccnc12 | 3.8% (inactive)
CCN1CCN(C(=O)/C=C\C(=O)O)CC1 | -10.4% (inactive)
Oc1ccc(CNc2ccccc2O)cc1 | 22% (inactive)
Cc1ccc(SCC(=O)c2sc(-c3ccccc3)nc2C)cc1 | 60.9% (active)
Cc1cc(NC(=O)CCC(=O)N(c2cccc(F)c2)C(C(=O)NC2CCCC2)c2ccncc2)no1 (centres undefined) | 76.4% (active)
COc1ccc(C2C(C(=O)Nc3ccccc3OC)=C(C)Nc3nnnn32)c(OC)c1 (centres undefined) | 32.5% (inactive)
CCCc1cc(=O)n2[nH]c(SCc3ccccc3)nc2n1 | 1.2% (inactive)
CC(C)(CCl)C(=O)Nc1ccc(Sc2ccc(F)cc2)cc1 | -1.4% (inactive)
COc1cc(C(=O)Nc2oc(-c3ccccc3)c(-c3ccccc3)c2C#N)cc(OC)c1OC | 27.1% (inactive)
Cc1noc(C)c1CSc1nc2cc(S(=O)(=O)N3CCOCC3)ccc2o1 | 63.9% (active)
CCc1c(C)sc(NC(=O)c2cccs2)c1C(N)=O | 84.1% (active)
CCCc1cc(=O)oc2c(C)c(O)c(CN3CCCCC3)cc12 | 44.5% (inactive)
COc1ccc(CCN(C)C(=O)C2CCCN(Cc3ccc(OC)c(OC)c3)C2)cc1OC (centres undefined) | 13.3% (inactive)
CC(=O)c1ccc(Cc2ncc(C(F)(F)F)cc2Cl)s1 | 16.5% (inactive)
CC(C)(C)C(=O)CCN1C(=O)C2(OCCO2)c2ccccc21 | 30% (inactive)
CCOC1CS(=O)(=O)CC1OCC (centres undefined) | -10.9% (inactive)
NC(=O)Cn1c(=O)oc2ccccc21 | -6.4% (inactive)
CCOC(=O)N1CCN(C(=O)c2ccc(CN(c3ccc(C)c(C)c3)S(C)(=O)=O)cc2)CC1 | 57.3% (active)
